Data from PubChem BioAssay AID1486 (The Scripps Research Institute Molecular Screening Center, 2009).
Out of some 220,000 compounds screened, about 2,400 (1.1%) were called active.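 Rule for the calls: active = inhibition above a per-campaign cutoff, the mean inhibition of all tested compounds plus 3 SD (cut at about 27% in these data); inactive = the rest.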 Shown is part of a subset that was picked to be rich in actives.

Assay: parental Ba/F3 cell viability inhibition, counter-screen for JAK2V617F inhibitor project, murine pro-B, CellTiter-Glo luminescence (AID 1486);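 note: 0% = DMSO wells and 100% = JAK Inhibitor I control wells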
Settings: CellTiter-Glo ATP luminescence, at 5.6 µM, active compounds read high

Structure (SMILES)	inhibition
O=C(O)Cc1csc(NC(=O)CSc2nnnn2-c2ccc(O)cc2)n1	-4.21% (inactive)
O=C(Cn1c(COc2ccccc2)nc2ccccc21)Nc1cc(Cl)c(Cl)cc1Cl	2.68% (inactive)
COc1ccc(NC(=S)NCCNC(C)=O)cc1	3.11% (inactive)
CCOC(=O)C1=C(C)NC(=S)NC1c1cccs1 (configuration not stated)	3.93% (inactive)
COc1ccc(Nc2cc(=O)oc3ccccc23)cc1	50.9% (active)
CN(CC(=O)NC1CCCC1)S(=O)(=O)c1cnc[nH]1	-0.47% (inactive)
COc1ccccc1/C=N\Nc1cc(C)nc(-n2nc(C)cc2C)n1	7.87% (inactive)
CC(=O)Nc1cccc(OCC(=O)/C=C2\N(C)c3ccccc3C2(C)C)c1	44.2% (active)
O=C(O)CCC(=O)Nc1nc2ccc([N+](=O)[O-])cc2s1	3.87% (inactive)
Cc1ccc(OCC(=O)N/N=C/c2ccncc2)cc1	-0.78% (inactive)
COc1ccc(-c2cc(C(F)(F)F)nc(SCC(=O)Nc3ccc4c(c3)OCO4)n2)cc1OC	6.51% (inactive)
COC(=O)CCNC(=O)c1ccc2[nH]c(C)c(C)c2c1	3.29% (inactive)
CCOC(=O)/C(=N\Nc1ccccc1[N+](=O)[O-])c1csc(Nc2ccccc2)n1	12% (inactive)
COc1ccc(C(=O)C[n+]2ccc(C)cc2)cc1	2.06% (inactive)
Cc1c(NC(=O)CSc2nnnn2-c2ccc(C(=O)O)cc2)c(=O)n(-c2ccccc2)n1C	9.83% (inactive)
COc1ccccc1-c1c(C#N)c(N)nc2c1CCC2	0.32% (inactive)
COc1cc(OC)c(OC)cc1/C=N/Nc1ncnc2c1[nH]c1ccc(C)cc12	-0.75% (inactive)
CCN1/C(=C\c2ccc3ccccc3[n+]2CC)Sc2cc(C)ccc21	88.7% (active)
CC(=O)Nc1nc(N(C)C)nc(N(C)C)n1	2.27% (inactive)
CC(=O)c1ccc2c(c1)OCCOCCOc1ccc(C(C)=O)cc1OCCOCCO2	6.46% (inactive)
COc1ccccc1C(=O)Nc1nc2nc(-c3ccccc3)cc(=O)n2[nH]1	2.81% (inactive)
O=C(C1CCCO1)N1CCN(C(=S)Nc2cccc(Cl)c2)CC1 (configuration not stated)	9.12% (inactive)
CC(C)c1cc(CN2CCOCC2)cc(C(C)C)c1O	-1.01% (inactive)
Nc1ccc(C(=O)OCC(=O)NC2CCS(=O)(=O)C2)cc1[N+](=O)[O-] (configuration not stated)	-1.89% (inactive)
Fc1ccc(NC(=S)N2CCc3[nH]c4ccccc4c3C2)cc1	35% (active)
C=CCOCCN(C)C1=NS(=O)(=O)c2ccccc21	3.69% (inactive)
Cc1ccc(Oc2ccc(N)cc2)cc1	2.65% (inactive)
